# GLP1R inv ag: inverse agonists of human GLP-1 receptor | HEK293 GLP-1R CRE-luciferase, luminescence, 24 h; GLP-1R form is constitutively active | Potency, µM (highest dose often 38.3 µM), most hits filed as inhibitors | hit rate 1.6% among 410,000; note: nearly all actives have a fitted effect of over 55% in size
#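 qHTS in 1536-well format: reporter HEK293 cells expressing constitutive GLP-1R activity in DMEM + 10% Nu serum, 24 hr with compounds at 37 deg C, luminescence read after 12 min with detection reagent.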
# GLP1R ag: activates the human GLP-1 receptor; HEK293 GLP-1R CRE-luciferase, luminescence, 4-6 h; cells express a hypersensitive GLP-1R form; AID 624172; P43220; hit rate 0.007% among 380,000; Potency, µM (highest dose often 45.6 µM), usual class: activators
# GLP1R cytotox: cytotoxic in the GLP-1 receptor inverse agonist counter-screen; HEK293 cAMP-luciferase reporter cells, luminescence, 24 h; AID 624418; hit rate 0.13% among 410,000; Potency, µM (titrated, usually from 38.3 µM), most hits filed as inhibitors;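 note: loss of luciferase light is scored as toxicity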
#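 Luminescence readout: signal drop marks cytotoxicity. Plated cells grew 12 h at 37 °C, 5% CO2, received 23 nL compound for 24 h, then got luciferase reagent, read after 12 min at RT.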
# PTHR1 agonist: activates the human parathyroid hormone receptor PTHR1; HEK293 GP2 PTHR1 cells, GloSensor cAMP luminescence, 1 h; Potency, µM (doses to about 115 µM), usual class: activators; hit rate 0.075% among 410,000; AID 743266; note: nearly all actives have a fitted effect of over 55% in size
#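 HEK-293-derived GP2 cells expressing PTHR1 and a GloSensor cAMP reporter, 3,000/well, plated overnight, given luciferin plus IBMX (each 0.5 mM as added) for 1 h at 37 °C, then compound for 1 h at 37 °C. Luminescence was read after 15 min at room temperature.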
# TSHR antag: antagonists of human thyroid stimulating hormone receptor; P16473; AID 504810; hit rate 0.2% among 330,000; activity change, negative = inhibition, % at 11.5 µM; TSHR-expressing cells, TSH-stimulated cAMP HTRF, 2 h; active compounds read low;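 active = activity change below a set negative limit, meaning inhibition stronger than a set level, cut at about -70% in these data; inconclusive = activity change between two set negative limits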
# Target sequence (P16473 whole entry, looked up): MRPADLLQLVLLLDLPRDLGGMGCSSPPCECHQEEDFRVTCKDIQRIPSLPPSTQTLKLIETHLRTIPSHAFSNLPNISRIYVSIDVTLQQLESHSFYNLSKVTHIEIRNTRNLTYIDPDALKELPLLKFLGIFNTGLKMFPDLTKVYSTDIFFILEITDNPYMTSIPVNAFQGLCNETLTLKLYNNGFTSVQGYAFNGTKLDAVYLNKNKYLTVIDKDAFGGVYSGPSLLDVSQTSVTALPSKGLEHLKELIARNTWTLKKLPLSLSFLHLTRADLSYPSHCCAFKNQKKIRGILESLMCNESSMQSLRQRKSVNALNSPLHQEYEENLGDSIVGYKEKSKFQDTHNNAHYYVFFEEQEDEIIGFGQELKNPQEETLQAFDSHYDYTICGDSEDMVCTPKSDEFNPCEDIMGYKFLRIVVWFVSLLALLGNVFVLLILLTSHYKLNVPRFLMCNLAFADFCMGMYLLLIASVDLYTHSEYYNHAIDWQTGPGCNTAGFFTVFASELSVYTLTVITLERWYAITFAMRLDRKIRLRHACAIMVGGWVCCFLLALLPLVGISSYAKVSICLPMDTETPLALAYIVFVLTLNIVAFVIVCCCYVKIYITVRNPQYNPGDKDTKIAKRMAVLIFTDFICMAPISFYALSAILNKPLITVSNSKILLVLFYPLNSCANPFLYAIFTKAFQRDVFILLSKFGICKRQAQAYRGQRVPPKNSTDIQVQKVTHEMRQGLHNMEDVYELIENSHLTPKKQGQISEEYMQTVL
#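 Freshly harvested TSHR cells receive pin-tooled compound, then EC80 TSH at 4nM final. After 2 hours at 37 deg C, antibody in lysis buffer and cAMP-d2 are added; 30 minutes at ambient temperature precede the HTRF read.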
# Numbers stand for hits; . = inactive; ? = inconclusive; / = no result given. A selection: hits, their analogues and other compounds. The true share with any hit is near 1.8%. Unless noted, calls come from the whole dose curve; as a rule, active = well fitted curve in the direction sought with a large enough effect; inconclusive = small, poorly fitted or top-dose-only effect, or another doubt; inactive = no such curve, though single readings can be large; an effect the other way counts as inactive or inconclusive.
SMILES,GLP1R inv ag,GLP1R ag,GLP1R cytotox,PTHR1 agonist,TSHR antag
C=CCNC(=O)c1c(CSc2ccc(Cl)cc2)noc1C(=O)NCc1ccccc1,7.9µM,.,.,.,/
CN(C)S(=O)(=O)c1ccc(NC(=O)N2CCN(c3cccc(C(F)(F)F)c3)CC2)cc1,3.5µM,.,.,.,.
CCCc1ccc(C(=O)NNc2cc(Cl)ccc2Cl)cc1,1.3µM,.,.,.,.
Cc1cc(N2CCN(C)CC2)nc2ccc(NC(=S)N3CCCCCC3)cc12,11µM,.,.,.,.
O=C(NCC1(c2ccccc2)CCCC1)c1ccc(Br)o1,?,.,.,.,.
CC[n+]1c(/C=C/c2c[nH]c3ccccc23)ccc2cc(C)ccc21,10µM,.,?,.,.
O=C(CN1C(=O)C2(SCC(=O)N2c2cccc(F)c2)c2ccccc21)NCc1ccccc1Cl (centres undefined),8.9µM,.,.,.,/
Cc1ccc(-n2ncc(C(=O)NC3CCN(Cc4ccccc4)CC3)c2C2CCN(C(=O)OC(C)(C)C)CC2)cc1C,?,/,.,.,/
Cc1ncsc1CCSc1nc2ccccc2c(=O)n1C,.,11µM,.,.,.
CCC(=O)N1CCc2cc(Br)cc(S(=O)(=O)N3CCCC(C(=O)Nc4ccc(C)c(F)c4)C3)c21 (centres undefined),.,.,.,.,/
O=c1c(-c2ccccc2)nc2ccccc2n1C(c1ccccc1)c1nc2ccccc2[nH]1 (centres undefined),1.6µM,/,.,.,/
O=C1N[C@@H](Cc2c[nH]c3ccccc23)COC(=O)[C@H](Cc2ccc(F)cc2)C/C=C\C[C@@H]1CC(=O)N(CCO)Cc1ccccc1,.,.,.,.,.
CCOC(=O)C(Oc1ccc2c(-c3ccccc3)cc(=O)oc2c1)c1ccccc1 (centres undefined),11.2µM,.,.,.,.
Cc1cc(-c2nnc(SCC(=O)N3C(C)CCCC3C)o2)no1 (centres undefined),.,.,.,.,.
CC(=O)Nc1c(C)nn(-c2ccccc2)c1N1CCC(C(=O)NCc2ccc(F)cc2)CC1,.,/,.,.,/
Cc1ccc2nc(-c3cccc(-c4cccc(Cl)c4)c3)c(NCc3ccccc3)n2c1,11µM,.,.,.,.
CC(C)c1ccc(N2C(=O)C3C4C=CC(CC4)C3C2=O)cc1 (centres undefined),?,.,.,.,.
CC(C)c1ccc(NC(=O)c2cc(S(=O)(=O)N(C)C3CCCCC3)ccc2F)cc1,10µM,/,.,.,/
O=C(NCc1cccnc1)/C(=C\c1ccc(-c2cccc(Cl)c2)o1)S(=O)(=O)c1ccccc1,2µM,.,?,.,.
COc1cccc(CNC(=O)c2ccc(CN3CC(=O)N4CCCCC4C3=O)cc2)c1 (centres undefined),.,/,.,.,/
CN(C)Cc1cc(C(C)(C)C)c(O)c(C(C)(C)C)c1,.,.,.,.,.
CCOc1cc(N2CCOCC2)c(OCC)cc1NC(=O)CN1CCc2ccccc2C1,4.47µM,.,.,.,.
CC(C)c1ccc(NC(=O)c2cnc3sc(N4CCCC4)nn3c2=O)cc1,.,/,.,.,/
CCCCNC(=O)Nc1ccccc1C(=O)NCCC,.,.,.,.,.
Cc1ccc(S(=O)(=O)Nc2cc3c(cc2C)n(C)c(=O)c(=O)n3C)c(C)c1,.,/,.,.,/
SMILES,GLP1R inv ag,GLP1R ag,GLP1R cytotox,PTHR1 agonist,TSHR antag
CCOc1ccc2nc(NC(=O)CS(=O)(=O)c3ccc(Cl)cc3)sc2c1,?,/,.,.,/
CCC(C)(C)n1nnnc1CN1CCN(C(c2ccccc2)c2ccccc2)CC1,10µM,.,.,.,.
O=C(Oc1cccc2cccnc12)c1cccc(-n2cnnn2)c1,.,.,.,.,.
COc1cc(Cl)c(C)cc1NCC(=O)Nc1cccc(S(=O)(=O)N2CCCC2)c1,8.91µM,.,.,.,.
OCC1(Cc2cccc(Cl)c2)CCCN(Cc2ccc(F)c(F)c2)C1 (centres undefined),10µM,.,.,.,.
COc1ccc(C(=O)Cn2c(NCCCO)nc3ccccc32)cc1,.,.,.,.,/
NC(=O)C1CCN(c2nc(-c3ccccc3[N+](=O)[O-])cs2)CC1,/,/,/,/,.
CCc1cc(C(=O)N2CCc3c([nH]c4ccccc34)C2c2ccc(OC)cc2F)no1 (centres undefined),?,.,.,.,.
O=C(NCCc1ccc(Cl)cc1)c1ccc(CSCc2ccc(Cl)cc2)o1,?,/,.,.,/
CSCc1c(C(=O)N2CCCc3ccccc32)oc2ccccc12,8.9µM,.,.,.,.
COc1ccc(N2CCN(C(=O)[C@H](C)NC(=O)c3ccccc3Cl)CC2)cc1,.,.,.,.,-99
Cc1nn(Cc2ccc(Cl)c(Cl)c2)c(C)c1NC(=O)c1cc(CC(C)C)on1,3.2µM,.,.,.,.
CCc1ccc(NC(=O)CN2C(=O)C(c3ccc(C)cc3)=NC23CCCCC3)cc1,11µM,/,.,.,/
CC(NCC(O)COCCC12CC3CC(CC(C3)C1)C2)c1ccccc1 (centres undefined),11µM,.,?,.,.
Cn1c(C(=O)N2CCN(c3nc4ccccc4s3)CC2)cc2sccc21,.,.,.,.,.
O=C(NCCCN1CCN(c2cccc(Cl)c2)CC1)c1cnn(-c2ccc(F)cc2)c1-n1cccc1,?,.,?,.,/
Cc1ccc2nc(C3CCCN3Cc3nc(CCC(C)C)no3)[nH]c2c1 (centres undefined),7.1µM,.,.,.,.
CN(C1CCCCC1)S(=O)(=O)c1ccc(NC(=O)c2ccc(Br)o2)cc1,7.1µM,.,.,.,.
COc1cc(Br)cc(/C=N/NC(=O)Cc2ccc(C(F)(F)F)cc2[N+](=O)[O-])c1O,?,.,0.5µM,.,.
CCc1ccccc1N(CC)C(=O)CCc1nc(-c2ccc(C)cc2)no1,8.9µM,.,.,.,.
O=C1N[C@@H](Cc2c[nH]c3ccccc23)COC(=O)[C@@H](Cc2ccc(F)cc2)C/C=C\C[C@H]1CC(=O)N(CCO)Cc1ccccc1,8.9µM,.,?,.,.
O=C(CN1CCCN(S(=O)(=O)c2ccc(F)cc2)CC1)Nc1cccc(F)c1,?,.,.,.,.
COc1ccc(CNCc2c(C(=O)O)c(C)n(Cc3ccccc3C)c2C)cc1OC,.,/,.,.,/
Cc1ccc(Cn2cc(CCC(=O)NC3CCC(C)CC3)c3ccccc32)cc1 (centres undefined),?,/,.,.,/
O=S(=O)(c1cc(F)ccc1F)N1CCC2(CC1)OCCO2,.,.,.,.,.
COc1ccccc1/C(C)=N/NC(=S)NCc1ccccc1,2.5µM,.,5µM,.,.
COc1ccc(OC)c(NC(=O)Cn2c(=O)cc(-c3ccccc3)c3c(C)nn(C)c32)c1,.,/,.,.,/
COc1cccc(C(=O)NCC2(c3ccccc3)CCCC2)c1,?,.,.,.,.
COc1cc(NC(=O)c2ccc(S(=O)(=O)N(C)c3ccccc3OC)cc2)cc(OC)c1,7.9µM,.,.,.,.
Cc1c(C(=O)NCc2ccc(F)cc2)c(-c2ccccc2)nn1-c1ccccc1,5µM,.,.,.,.

# Screening results (PubChem)
